Screening data: PubChem, National Center for Advancing Translational Sciences (NCATS)
BAZ2B inh: inhibitors of human BAZ2B bromodomain | AID 504333 | Potency, µM (series often up to 114 µM), for the others: at the top dose activity change, negative = inhibition, hits mostly inhibitors | Q9UIF8 | AlphaScreen BAZ2B-H3K14Ac peptide displacement | 4.4% of 360,000 active; further: on the % scale 0 is the no-effect control and ±100 the full control effect; nearly all actives have a fitted effect of over 60% in size
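AlphaScreen luminescence quantifies BAZ2B engagement of H3K14Ac peptide; the protein and biotinylated peptide are both at 50 nM final, buffer PBS pH 7.4 with 0.01% Tween-20, all steps at room temperature.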
G9a block: blocks human histone lysine methyltransferase G9a. G9a H3K9 monomethylation, AlphaScreen, 2 h. Potency, µM (titrated, usually from 102 µM), without a hit: at the highest dose activity, negative = inhibition, actives largely listed as inhibitors. 8.8% of 350,000 active; further: on the % scale 0 is the no-effect control and ±100 the full control effect; nearly all actives have a fitted effect of over 75% in size
Target sequence (Q96KQ7 913-1193 limits assumed): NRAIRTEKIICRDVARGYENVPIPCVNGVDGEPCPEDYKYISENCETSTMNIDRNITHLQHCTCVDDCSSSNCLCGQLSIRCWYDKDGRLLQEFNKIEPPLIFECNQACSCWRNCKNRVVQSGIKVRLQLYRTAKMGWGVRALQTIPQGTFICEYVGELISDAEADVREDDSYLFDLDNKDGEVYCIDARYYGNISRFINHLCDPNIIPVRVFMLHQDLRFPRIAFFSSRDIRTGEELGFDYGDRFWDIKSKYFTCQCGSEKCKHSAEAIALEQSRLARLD
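Signal arises when biotinylated H3K9 peptide, once monomethylated, bridges streptavidin donor and antibody-captured acceptor beads. Enzyme at 20 nM was preincubated 15 min with test compounds; peptide 500 nM and SAM 20 uM then reacted for 2 h.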
GLS inhibitor: glutaminase GLS (human) inhibition. O94925. GLS enzymatic activity, qHTS titration. Potency, µM (series often up to 45.5 µM), for the others: at the top dose activity change, negative = inhibition, most hits filed as inhibitors. 0.21% of 410,000 active. AID 624170; further: on the % scale 0 is the no-effect control and ±100 the full control effect
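hKGA in 45 mM KH2PO4 pH 8.2, 0.02% Tween-20 with pin-transferred compounds; 1 mM L-glutamine (stock) plus glutamate oxidase/HRP/Amplex Red coupling added. Fluorescence read initially and after 30 min at RT.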
HP1b binding inh: blocks HP1-beta chromodomain binding to methylated histone tails. Potency, µM (highest dose often 114 µM), for the others: at the top dose activity change, negative = inhibition, most hits filed as inhibitors. 0.56% of 390,000 active. AlphaScreen HP1-beta / biotin-H3K9me3 peptide binding; further: nearly all actives have a fitted effect of over 70% in size
Target sequence (P83916 whole entry, looked up): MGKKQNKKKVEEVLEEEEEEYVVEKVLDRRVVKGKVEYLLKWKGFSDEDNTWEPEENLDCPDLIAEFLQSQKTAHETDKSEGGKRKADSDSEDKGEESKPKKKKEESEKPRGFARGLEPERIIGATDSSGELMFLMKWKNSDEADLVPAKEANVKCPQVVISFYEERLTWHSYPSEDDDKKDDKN
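AlphaScreen: HP1-beta (50 nM) preformed 30 min with biotin-H3(1-18)K9me3 peptide (50 nM) in PBS pH 7.4, 0.01% Tween-20. Compound added for 30 min at RT, then streptavidin donor/nickel chelate acceptor beads (10 ug/mL) for 30 min.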
JMJD2A Tudor inh: blocks the human JMJD2A Tudor domain; O75164; AlphaScreen JMJD2A-Tudor / H3K4me3 peptide binding; Potency, µM (series often up to 114 µM), inactives show top-dose activity change, negative = inhibition, usual class: inhibitors; 4.4% of 390,000 active; AID 504339; further: on the % scale 0 is the no-effect control and ±100 the full control effect; nearly all actives have a fitted effect of over 50% in size
* hit, by the source's call; ? = inconclusive; / = not tested or not shown; ! = not confirmed by another sample; [ ] = remark or other dose. An excerpt weighted towards active compounds, which were near 10% of everything screened. The call rests on the fitted dose curve; in most records, active means well fitted curve in the direction sought with a large enough effect; inconclusive means small, poorly fitted or top-dose-only effect, or another doubt; inactive means no such curve, though single readings can be large; an effect the other way counts as inactive or inconclusive. Potency means the concentration at half of the fitted maximal effect.

SMILES	BAZ2B inh	G9a block	GLS inhibitor	HP1b binding inh	JMJD2A Tudor inh
CCN(CC)CC(O)COc1ccc2c(c1)c(C(C)=O)c(C)n2-c1ccccc1 (configuration not stated)	7%	3%[59 µM]	4%	5%	-21%
Cc1cc(C)nc(Nc2ccc(N3CCOCC3)cc2)n1	-38%	50µM*	35%	1%	-19%
CC(NC(=O)CC(O)(C(F)(F)F)C(F)(F)F)c1ccccc1 (configuration not stated)	1%	?	-6%	29%	9%
Cc1c(NC(=O)c2ccc(C(=O)Nc3c(C)n(C)n(-c4ccccc4)c3=O)cc2)c(=O)n(-c2ccccc2)n1C	10%	-10%[0.501 µM]	0%	39%	-3%
CC(=O)c1c(C)n(-c2ccc(Cl)cc2)c2ccc(O)cc12	2%	?	10%	-1%	-8%
CC1Cc2ccccc2N1C(=O)COC(=O)c1c2c(nc3ccccc13)CCCCC2 (configuration not stated)	-33%	2µM*	-1%	?	-17%
CS(=O)(=O)N1CCC2(CCN(c3cccc(-c4ccccc4)c3)CC2)CC1	/	10%[12.7 µM]	/	/	/
O=C(COC(=O)/C=C/c1cccc([N+](=O)[O-])c1)NCc1ccco1	71µM*	10%	-2%	12%	-23%
CS(=O)(=O)c1ccc(Cl)c(NC(=O)C2CC(=O)N(c3ccc4c(c3)OCCO4)C2)c1 (configuration not stated)	-14%	21%	9%	27%	-10%
COC(=O)c1cc2sc(C)cc2n1Cc1ccccc1	94%	52%[59 µM]	8%	113%	63%
CCOC(=O)c1[nH]c(C)c(/C(O)=C2\C(=O)C(=O)N(CCCn3ccnc3)C2c2ccncc2)c1C (configuration not stated)	?	50µM*	-1%	21%	35µM*
COc1ccc(-c2[nH]c(-c3ccc4c(c3)OCO4)nc2-c2ccccc2)cc1	?	?	-5%	-21%	?
O=C(O)c1cc(N/N=C/c2cccnc2)ccc1Cl	-2%	/	-14%	44%	-8%
CCOC(=O)c1cc(S(=O)(=O)Nc2ccc(OC(F)(F)F)cc2)[nH]n1	50µM*	3.2µM*	8%	2%[57 µM]	?
CCC(=O)N1c2ccc(S(=O)(=O)CCC(=O)NCc3ccc4c(c3)OCO4)cc2CC1C (configuration not stated)	-6%	12%[0.501 µM]	20%	-5%	50µM*
CCOc1ccccc1CNC(=O)C1CCN(C2=NS(=O)(=O)C(c3ccc(C)c(C)c3)=C2C)CC1	-5%	1%[59 µM]	-1%	14%	1%
COc1ccc(-c2ccc(C(=O)O)c(=O)[nH]2)cc1	?	?	7%	6%	-3%
C[C@@]12C(=O)Nc3ccc(Br)cc3C(=O)N1[C@H]1c3cc(Cl)ccc3OC[C@@H]1[C@@H]2c1ccccc1	2%	-5%[2.33 µM]	5%	24%	-21%
Oc1ccc(Cl)cc1CNc1cnc2ccccc2c1	-11%	?	19%	31%	-25%
Cc1ccc2cc(C=C(C#N)C#N)c(N3CCCCC3)nc2c1	?	45µM*	36%	?	?
N#CC1=C(N)OC2=C(C(=O)CCC2)C12CCC1(CC2)OCCO1	-36%	79µM*	0%	5%	-17%
Cc1cccc(OCCCCn2nnc3sc4c(c3c2=O)CCC(C)C4)c1 (configuration not stated)	?	?	-5%	61%	71µM*
Cc1ccc(COc2ccc(C)nc2[N+](=O)[O-])cc1	5%	31%	-2%	31%	0%
CN1C(=O)/C(=C/c2ccc(O)c([N+](=O)[O-])c2)N(C)C1=S	22%	/	10%	-35%	?
CCCn1c(N)c(C(=O)CN(C)CC(=O)Nc2cc(C)ccc2C)c(=O)[nH]c1=O	-5%	50µM*	5%	25%	-4%
SMILES	BAZ2B inh	G9a block	GLS inhibitor	HP1b binding inh	JMJD2A Tudor inh
c1ccc(CNCCCn2cnc3c(OCc4ccccc4)ncnc32)cc1	/	/	2%	17%	-16%
Cc1ccccc1C1c2[nH]c3ccccc3c2CCN1Cc1cccn1-c1ncccn1 (configuration not stated)	25µM*	50µM*	-7%	-11%	?
CCOC(=O)N1CCN(c2cc(=O)n(C)c(=O)n2C)CC1	-1%	/	8%	23%	-8%
COc1ccc(N2CC(C(=O)Nc3ccccc3N3CCCC3)CC2=O)c(OC)c1 (configuration not stated)	3%	50µM*	11%	15%	-20%
CCOc1ccc(CCNC(=O)c2cc3c(s2)-c2c(C)cccc2OC3)cc1	7%	0%[59 µM]	-10%	33%	-4%
COc1ccc(N2CCN(C(c3cccs3)C(C)NS(=O)(=O)c3ccccc3)CC2)cc1 (configuration not stated)	25µM*	?	-1%	-35%	10µM*
CC(/C=N/N1CCN(c2ccccn2)CC1)=C\c1ccccc1	-4%	?	3%	12%	-18%
Cc1cc2cc(C(c3nnnn3Cc3ccco3)N3CCc4ccccc4C3)c(=O)[nH]c2cc1C (configuration not stated)	45µM*	?	1%	12%	-35%
Cc1ccc2c(c1)NC(=O)C(CC(=O)NCc1cccnc1)O2 (configuration not stated)	3%	32µM*	2%	44%	-8%
COc1ccc(CCN(C)Cc2ccc(OC)c(OCc3ccccc3)c2)cc1OC	?	?	8%	-52%	3.2µM*
CCOC(=O)C1CCN(C2=C(NS(=O)(=O)c3ccc(Cl)cc3)C(=O)c3ccccc3C2=O)CC1	8.9µM*	4.5µM*	34%	?	11µM*
CC(=O)c1ccc(N2CCN(C(=O)c3cccc(Oc4ccccc4)c3)CC2)cc1	-22%	4%	1%	22%	-9%
CCOc1ccc2nc(NC(=O)Nc3cccs3)sc2c1	-6%	45µM*	2%	8%	?
CCCCCCn1c(-c2cccs2)n[nH]c1=S	-23%	5.6µM*	2%	-15%	28µM*
Cc1cc(C)cc(N=C2SC(CC(=O)Nc3ccccc3)C(=O)N2CCN2CCOCC2)c1 (configuration not stated)	?	50µM*	-16%	1%	?
O=C(Nc1cccc2[nH]c([C@H]3C[C@H](O)[C@@H](CO)O3)nc12)NC(c1ccccc1)c1ccccc1	/	/	-14%	/	/
COc1ccc(OCC2CCNCC2)cc1	-23%	50µM*	-2%	30%	-20%
O=C1CC(c2ccc(F)cc2)c2cc3c(cc2N1)CCC3 (configuration not stated)	3%	10%[59 µM]	1%	30%	-9%
CCc1oc(C(=O)O)cc1COC	?	45µM*	?	7%	?
CCN(CC)CCN(C)C1CCC(c2ccccc2)CC1 (configuration not stated)	56µM*	8.9µM*	8%	?	6.3µM*
COc1cccc(=O)c2c(C)n(C)c(C)c12	?	16µM*	2%	-30%	?
O=C(CCN1CCN(c2ccc([N+](=O)[O-])cc2)CC1)c1ccc(Cl)cc1	?	14µM*	-10%	3%	?
NNC(=O)c1ccc(COc2ccccc2)cc1	-32%	13%[59 µM]	4%	48%	1%
CCC(C)NC(=O)C1CCN(C(=O)c2ccccc2)CC1 (configuration not stated)	6%	/	1%	13%	-12%
Cc1cc(C)n(CCCNC(=O)C2CC(=O)N(Cc3ccccc3)C2)n1 (configuration not stated)	-4%	-24%	7%	15%	3%
